# An excerpt weighted towards active compounds, which were near 8.1% of everything screened.
# MITF inh – inhibitors of MITF, primary screen, MITF inhibitor project, cell-based, luminescence | TRPM1 promoter luciferase, 24 h | inhibition, % (test concentration not listed) | 0.28% of 37,000 active; in the data active = inhibition above about 85%; inconclusive = no clear call, values can overlap the other calls; inactive = below about 68%;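 note: human melanocyte line stably carrying TRPM1 promoter luciferase reporter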
# Hedgehog inh – Hedgehog pathway signaling inhibitors, primary screen, luminescence, Shh-LIGHT2 cells, Gli-luciferase; inhibition, % (concentration not given with the values); 2.1% of 22,000 active; Shh-LIGHT2 Gli-luciferase reporter, 30 h;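 active = mean inhibition across valid replicates above about 65%, limit read from the data; inconclusive = mean under the limit, yet half or more replicates past it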;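 note: pathway switched on by Shh-conditioned medium diluted 1 in 25 in low serum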
# NOMO-1 viab – NOMO-1 AML cell viability reduction, primary screen, STK33 inhibitor project, CellTiter-Glo luminescence; NOMO-1 AML viability, 72 h; inhibition, % (test concentration not listed); AID 2330, 2010; 7.5% of 37,000 active; in the data active = inhibition above about 80%; inconclusive = no clear call, values can overlap the other calls
# Numbers stand for hits; n = inactive; u = inconclusive; x = no result shown.
SMILES,MITF inh,Hedgehog inh,NOMO-1 viab
N=c1n(CC(=O)c2ccco2)c2ccccc2n1Cc1ccccc1,n,n,n
C[C@H]1CN([C@@H](C)CO)C(=O)Cc2cc(NS(=O)(=O)c3ccccc3)ccc2O[C@H]1CN(C)Cc1ccc(-c2ccccc2)cc1,n,n,n
CC(C)c1ccc(NN2C(=O)CC(c3ccccc3)C2=O)cc1 (stereo not given),n,n,n
COc1cccc(Nc2nc(C3(C)CC4(CC(C)OC4=O)C(=O)O3)cs2)c1 (stereo not given),n,x,n
CCOc1ccc2c(c1)C(C)=CC(C)(C)N2,n,n,n
CC(C)=CCc1c(O)ccc2ccc(=O)oc12,n,n,n
O=C(CSc1nc2ccccc2s1)NC1CCCCC1,n,x,n
CC(C)N(Cc1nc(-c2ccccc2Cl)no1)C(=O)c1ccccc1-c1ccccc1,n,x,n
O=C(CSc1nc2ccc([N+](=O)[O-])cc2s1)Nc1cc(Cl)cc(Cl)c1,n,x,n
O=C1C(Cc2ccc(-c3nn[nH]n3)cc2)=C(c2ccccc2)S(=O)(=O)c2ccccc21,n,107,n
OC(CN1CCN(c2cccc(Cl)c2)CC1)C(c1ccccc1)c1ccccc1 (stereo not given),n,95,n
O=C(CSc1ncnc2sc(-c3ccccc3)cc12)NC1CCCCC1,n,x,103.9
C[C@H]1CN([C@@H](C)CO)C(=O)Cc2cc(NC(=O)Nc3ccc(C(F)(F)F)cc3)ccc2O[C@H]1CN(C)S(=O)(=O)c1ccccc1,n,n,102
COC(=O)c1ccc(NC(=O)CN(c2ccc(F)c(Cl)c2)S(C)(=O)=O)cc1,n,x,n
COc1ccc(NC(=O)C2=C(C)NC(=O)NC2c2cc(OC)ccc2OC)c(OC)c1 (stereo not given),n,x,n
COC(=O)COc1cccc(NC(=O)c2cccc(C)c2)c1,n,x,121
C[C@@H]1CN([C@H](C)CO)C(=O)c2cccc(NC(=O)Nc3ccc(F)cc3)c2O[C@H]1CN(C)Cc1ccc(-c2ccccc2)cc1,n,n,u
C[C@@H]1O[C@@H](O[C@@H]2[C@@H](O)[C@H](O[C@@H]3[C@@H](O)[C@H](C)O[C@@H](O[C@H]4[C@H](O[C@H]5CC[C@@]6(C)C(CC[C@]7(C)C6CC=C6[C@@H]8CC(C)(C)CC[C@]8(C(=O)O)CC[C@]67C)[C@]5(C)CO)OC[C@H](O)[C@@H]4O)[C@@H]3O)O[C@H](CO)[C@H]2O[C@@H]2O[C@H](CO)[C@@H](O[C@@H]3OC[C@@H](O)[C@H](O)[C@H]3O)[C@H](O)[C@H]2O)[C@H](O)[C@H](O)[C@H]1O (stereo not given in full),n,77.7,114.2
COc1ccc(Cl)cc1NC(=O)c1ccccc1N(Cc1ccccc1)S(C)(=O)=O,n,x,n
Cc1ccc(S(=O)(=O)Nc2ccc3c(c2)C(=O)N([C@H](C)CO)C[C@@H](C)[C@@H](CN(C)Cc2ccc(C(=O)Nc4ccccc4N)cc2)O3)cc1,n,x,110.2
CC(C)(C)NC(=O)c1ccc2c3c(onc13)-c1ccccc1C2=O,n,n,114
N#CCCCN1C(=O)C(O)(CC(=O)c2ccc(Br)s2)c2ccccc21 (stereo not given),n,x,n
Cc1ccc(S(=O)(=O)Nc2ccc3c(c2)C(=O)N([C@H](C)CO)C[C@H](C)[C@H](CN(C)CC2CC2)OCCCC[C@@H](C)O3)cc1,n,n,n
Cc1cc(Br)c(NC(=O)CSc2ncn(-c3ccccc3)n2)cc1C,n,x,n
Cc1ccc(Nc2nc(N)nc(COc3cccc4cccnc34)n2)cc1,n,x,111
SMILES,MITF inh,Hedgehog inh,NOMO-1 viab
CC1OC(OC2C(O)C(CO)OC(O[C@H]3CC[C@@]4(C)C(CC[C@]5(C)C4CC=C4C6CC(C)(C)CC[C@]6(C(=O)OC6OCC(OC7OCC(O)C(O)C7O)C(O)C6O)CC[C@]45C)C3(C)C)C2O)C(O)C(OC2OCC(O)(CO)C2O)C1O (stereo not given in full),n,n,121.7
COc1ccc(C)cc1NC(=O)CN(C)S(=O)(=O)c1ccccc1,n,x,n
C[C@@H]1CN([C@H](C)CO)C(=O)c2cc(NC(=O)Nc3ccc4c(c3)OCO4)ccc2O[C@@H]1CN(C)Cc1ccc2c(c1)OCO2,n,x,n
COc1ccc(-n2nc3ccc(NC(=O)c4ccc(-c5ccccc5)cc4)cc3n2)cc1,n,n,n
Cc1cc2ncn(CC(O)COc3ccccc3Cl)c2cc1C (stereo not given),n,x,u
COC(=O)COc1ccc(S(=O)(=O)NC2CCCCCC2)cc1,n,x,119.3
COC(=O)COc1cccc(NC(=O)c2ccccc2)c1,n,x,122
C[C@@H]1CN([C@H](C)CO)C(=O)Cc2cc(NC(=O)CCCCCC(=O)Nc3ccccc3N)ccc2O[C@H]1CN(C)Cc1ccc2c(c1)OCO2,n,x,n
C[C@@H]1CN([C@H](C)CO)C(=O)c2cc(NC(=O)Nc3ccc(F)cc3)ccc2O[C@H]1CN(C)Cc1ccc(Oc2ccccc2)cc1,n,x,n
C=C(C)C(=O)O[C@@H]1C2=C(C)C(=O)OC2(O)CC23OC2CC[C@H](C)[C@@]13C (stereo not given in full),n,n,n
O=C(CSc1nnc(-c2cccnc2)n1-c1ccccc1)Nc1cc(C(F)(F)F)ccc1Cl,n,x,n
Cc1ccc(C(=O)Cn2c(C)csc2=Nc2ccccc2)cc1,n,x,n
Cc1cc(Br)c2c(c1)C(O)(CC(=O)c1ccco1)C(=O)N2C (stereo not given),n,x,121.9
CN(C)Cc1ccc(C(=O)Oc2ccc(C(C)(C)C)cc2)cc1,n,x,115
O=C(Cc1coc2ccc3ccccc3c12)Nc1cccnc1,n,x,n
O=C(COc1ccc(Cl)cc1CO)Nc1ccccc1F,n,x,n
COc1ccc(NC(=O)C(=O)NCC(=O)Nc2ccccc2OC)cc1,n,x,n
O=C(Nc1ccccc1)c1cc([N+](=O)[O-])ccc1Cl,n,n,117.8
C[C@H](CO)N1C[C@H](C)[C@H](CN(C)Cc2ccc(-c3ccccc3)cc2)Oc2c(NC(=O)Nc3ccccc3)cccc2C1=O,n,n,n
c1ccc(CNc2ncnc3scc(C4COc5ccccc5O4)c23)cc1 (stereo not given),n,x,n
CSc1sc(C(=O)/C=C/N(C)C)c(-c2ccccc2)c1C#N,n,n,n
C[C@@H]1CCCCO[C@H](CN(C)Cc2ccc(C(F)(F)F)cc2)[C@@H](C)CN([C@H](C)CO)C(=O)c2cc(NS(=O)(=O)c3ccccc3)ccc2O1,n,n,95
COc1ccc(S(=O)(=O)N(C)C[C@H]2Oc3ccc(NC(=O)Nc4ccc(C(F)(F)F)cc4)cc3C(=O)N([C@@H](C)CO)C[C@H]2C)cc1,n,n,n
CC(C)(C)c1ccc(-c2[nH]nc(NS(=O)(=O)c3ccccc3)c2Br)cc1,n,95,u
C/C(=N\O)C12CC3(C)CC(C)(CC(C)(C3)C1)C2,n,n,120
CCn1c(SCC(=O)c2ccccc2)nnc1-c1cccnc1,n,x,n
C[C@H]1CN([C@@H](C)CO)C(=O)Cc2cc(NS(=O)(=O)c3ccc(F)cc3)ccc2O[C@H]1CN(C)Cc1ccc(C(=O)Nc2ccccc2N)cc1,n,x,140.0
Cc1ccc(S(=O)(=O)N(C)CC(=O)Nc2ccc3ccccc3c2)cc1,n,x,n
